Screens (PubChem BioAssay)
TSHR antagonist: blocks TSH signaling through the human TSH receptor; TSHR-expressing cells, TSH-stimulated cAMP HTRF, 2 h; hits give low values; activity change, negative = inhibition, % at 11.5 µM; 330,000 tested, 0.2% active; AID 504810;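 active = activity change below a set negative limit, meaning inhibition stronger than a set level, cut at about -70% in these data; inconclusive = activity change between two set negative limits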; note: % is set by controls: 0 for no effect and ±100 for the full control effect
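Inhibition of cAMP made by TSHR-expressing cells under TSH stimulation (4nM final, EC80; 2 h, 37 deg C) is quantified with a one-step lysis HTRF kit, anti-cAMP cryptate versus cAMP-d2.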
Eya2 inh: Eya2 (human) phosphatase inhibition | O00167 | recombinant Eya2, OMFP fluorescence dephosphorylation (OMFP is methylfluorescein phosphate) | Potency, µM (highest dose often 76.9 µM), for the others: at the top dose activity, negative = inhibition, hits mostly inhibitors | 330,000 tested, 0.006% active; note: potency is the fitted concentration of half-maximal effect; % is set by controls: 0 for no effect and ±100 for the full control effect
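Eya2 (0.2 uM) preincubated 10 min at ambient with compound, then OMFP substrate added at 50 uM; 10 min reaction in 50 mM HEPES pH 7.5, 50 mM NaCl, 5 uM MgCl2, 0.05% BSA, 1 mM DTT. Fluorescence read at Ex 485/Em 525 nm.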
USP2a block: inhibitors of human ubiquitin-specific protease USP2a. O75604. USP2 core, Ub-CHOP2 coupled fluorogenic reporter, 485/531. Potency, µM (series often up to 38.3 µM), for inactives: at the highest dose activity change, negative = inhibition, usual class: inhibitors. 330,000 tested, 0.01% active;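 note: potency is the fitted concentration of half-maximal effect; plate controls were DMSO wells for no effect and full inhibition by NEM control for full effect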
Target sequence (O75604 whole entry, looked up): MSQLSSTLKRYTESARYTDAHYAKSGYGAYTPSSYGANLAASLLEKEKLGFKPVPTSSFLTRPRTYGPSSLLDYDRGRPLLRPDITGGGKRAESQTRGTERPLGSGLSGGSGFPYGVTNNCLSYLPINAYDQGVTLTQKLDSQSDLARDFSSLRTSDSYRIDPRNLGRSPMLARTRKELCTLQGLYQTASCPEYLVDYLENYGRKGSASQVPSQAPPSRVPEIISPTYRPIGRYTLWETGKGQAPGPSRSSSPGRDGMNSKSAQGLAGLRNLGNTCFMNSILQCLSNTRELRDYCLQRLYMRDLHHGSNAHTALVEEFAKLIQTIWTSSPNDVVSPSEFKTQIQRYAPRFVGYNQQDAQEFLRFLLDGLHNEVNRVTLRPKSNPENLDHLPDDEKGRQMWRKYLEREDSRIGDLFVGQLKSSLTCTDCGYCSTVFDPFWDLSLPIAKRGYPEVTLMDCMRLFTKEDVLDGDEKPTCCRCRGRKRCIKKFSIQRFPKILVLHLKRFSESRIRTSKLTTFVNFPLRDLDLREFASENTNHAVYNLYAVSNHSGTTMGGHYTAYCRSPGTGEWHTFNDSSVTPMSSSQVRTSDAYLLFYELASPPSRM
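USP2 core (10nM final) preincubated 30min RT with compound in 20mM Tris-HCl pH 8.0, 2mM CaCl2, 2mM beta-mercaptoethanol, 0.05% CHAPS; 25nM Ub-CHOP2 plus 25nM reporter substrate added, fluorescence (Ex485/Em531) read after 60min.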
TRb-SRC2 inh: TRbeta-SRC2 interaction inhibition; TRbeta-SRC2 peptide binding, fluorescence polarization; receptor liganded with 1 µM T3; AID 1469; 280,000 tested, 0.065% active; Potency, µM (top dose mostly 106 µM), for inactives: at the top dose activity change, negative = inhibition, usual class: inhibitors; P10828;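 note: potency is the fitted concentration of half-maximal effect; plate controls were bound peptide for no effect and peptide without receptor for full effect; nearly all actives have a fitted effect of over 50% in size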
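Assay buffer: 20 mM Tris-HCl, 100 mM NaCl, 10% glycerol, 1 mM EDTA, 0.01% NP-40, 1 mM DTT, 1 uM T3, 5% DMSO; TRb LBD 0.6 uM, Texas Red SRC2 20 nM; FP after 5 hr.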
TR SRC2 fluor cs: alters Texas Red total fluorescence, flagging assay interference | TRb/SRC2 Texas Red total fluorescence interference | Potency, µM (series often up to 106 µM), for inactives: at the highest dose fluorescence change, negative = quenching | 280,000 tested, 0.29% active | AID 1479; active = well fitted curve in either direction with a large enough effect; inconclusive = small, poorly fitted or top-dose-only effect; note: potency is the fitted concentration of half-maximal effect; % is set by controls: 0 for no effect and ±100 for the full control effect
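Flags fluorescent or light-absorbing compounds by total fluorescence, S + 2P, at 555 nm excitation and 632 nm emission. Mixture: 20 nM Texas Red SRC2 peptide, 0.6 uM human TRb LBD, 1 uM T3, 5% DMSO; compound exposure 5 h at ambient temperature.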
CBFb-RUNX1 inh: blocks binding between human CBF-beta and RUNX1 | Q01196+Q13951 | AlphaScreen CBFb-His/RUNX1-biotin binding, biochemical | Potency, µM (series often up to 59.8 µM), for the others: at the top dose activity, negative = inhibition, hits mostly inhibitors | 230,000 tested, under 10 active; note: % of control where 0% means no effect
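CBFb-His/RUNX1-biotin, 30 nM each, preincubated 20 min RT; compound 15 min RT; Ni + streptavidin beads 50 ng each, 90 min RT; AlphaScreen read.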
* = called active by the depositor; ? = inconclusive; . = no result given; ! = not confirmed by another sample; [ ] = dose if it differs, or a comment. Rows were chosen to be rich in hits. Some 0.38% of all compounds tested hit in one or more screens of this group. Unless noted, calls come from the whole dose curve; as a rule, active = well fitted curve in the direction sought with a large enough effect; inconclusive = small, poorly fitted or top-dose-only effect, or another doubt; inactive = no such curve, though single readings can be large; an effect the other way counts as inactive or inconclusive.

SMILES	TSHR antagonist	Eya2 inh	USP2a block	TRb-SRC2 inh	TR SRC2 fluor cs	CBFb-RUNX1 inh
COc1ccc(C(C(=O)NC(C)(C)C)N(CCO)C(=O)CCC(=O)Nc2cc(C)on2)cc1 (stereo not given)	6	12%	-1%	.	.	.
CC(=O)Nc1ccc2c(c1)C(C)(C)C(C)N2C (stereo not given)	-2	9%	0%	?	40µM*[fluorescent]	1%
Cc1nc(SCC(=O)N2CCN(c3ccccc3)CC2)n[nH]1	-89*	12%	4%	.	.	.
COc1ccc(CCNC(=O)c2cc(Nc3ccccc3)nc3ccccc23)cc1OC	.	.	.	-18%	0.0008µM*[quencher]	.
COC(=O)c1sccc1S(=O)(=O)N1CCN(c2cccc(C)c2)C(C)C1 (stereo not given)	.	.	.	1%	-3%	.
Cc1ccc(CSc2nc3c(c(=O)[nH]2)C(c2cccc(F)c2F)CC(=O)N3)cc1 (stereo not given)	.	.	.	?	8.9µM*[quencher]	.
CC(C)(C)C1CCC(O)CC1 (stereo not given)	.	.	.	0%[201 µM]	-4%[201 µM]	.
O=[N+]([O-])c1c(NCCCO)cc(Sc2nc3ccccc3s2)c2nonc12	-94*	-3%	1%	-5%	-10%	-1%
CO[Si](OC)(OC)c1ccccc1	.	.	.	-4%[201 µM]	0%[201 µM]	.
COc1cc(/C=N/N2C(=O)C3C4c5ccccc5C(c5ccccc54)C3C2=O)ccc1O (stereo not given)	23	-1%	1%	-34%[53 µM]	0.89µM*[quencher]	-6%
Oc1ccccc1N1CCN(c2ccc3ccccc3n2)CC1	-77*	2%	-4%	.	.	.
CCc1ccc(NC(=O)C(=O)NCC(c2cccnc2)N2CCN(C)CC2)cc1 (stereo not given)	.	.	.	-20%	-82%	.
CCOC(=O)c1c(NC(=O)/C=C/c2ccc(OC)c(OC)c2)sc(C(C)=O)c1C	.	.	.	-19%[53 µM]	562µM*[quencher]	.
CC(C)[C@H](NC(=O)[C@@H](Cc1c[nH]c2ccccc12)NC(=O)[C@H](Cc1ccc(O)cc1)NC(=O)[C@@H](N)CC(=O)O)C(=O)N[C@H](Cc1c[nH]c2ccccc12)C(=O)N[C@H](Cc1c[nH]c2ccccc12)C(=O)N[C@@H](CCCCN)C(N)=O	.	.	.	5%	-13%	8%
O=C1CCCc2cc(S(=O)(=O)NCC3CCC(C(=O)Nc4ccc(Cl)cc4)CC3)ccc2N1 (stereo not given)	.	.	.	2%	-22%	.
CC1(C)[C@@H](C=C(Cl)Cl)[C@@H]1C(=O)OCc1cccc(Oc2ccccc2)c1	.	.	.	-1%[201 µM]	0%[201 µM]	.
CCN(Cc1c(F)cccc1Cl)c1c([N+](=O)[O-])cc(C(F)(F)F)cc1[N+](=O)[O-]	.	.	.	-4%[201 µM]	-2%[201 µM]	.
O=[N+]([O-])c1ccc(S(=O)(=O)c2ccccc2)nc1	-98*	-1%	-1%	.	.	.
CCN1C(=O)c2ccccc2Sc2ccc(NC(=O)Nc3cccc([N+](=O)[O-])c3C)cc21	.	.	.	-22%	0.0005µM*[quencher]	.
Cc1ccccc1NC(=O)N1CCC(C(=O)c2ccc(F)cc2)CC1	5	-4%	1%	4%	-1%	4%
CCOc1ccc(CCNC(=O)c2ccc3c(=O)[nH]c4c(C(=O)NC(C)C)sc(=S)n4c3c2)cc1	-85*	2%	3%	.	.	.
CC(=O)c1cccc(NC(=O)Cn2nc(C)n3cccc3c2=O)c1	.	.	.	-6%	0%	.
CCN1CCN(C(=O)Cn2c(-c3cccs3)cc3ccccc32)CC1	.	.	.	3%	6%	.
COc1ccc(Cl)cc1NC(=O)C1CCN(C(=O)C2CC(=O)N(c3ccc(C)cc3)C2)CC1 (stereo not given)	-113*	-3%	0%	.	.	.
Cc1cccc(N=C2NC(=O)/C(=C/C=C/c3ccco3)S2)c1C	-2	6%	?	0%	-2%	?
SMILES	TSHR antagonist	Eya2 inh	USP2a block	TRb-SRC2 inh	TR SRC2 fluor cs	CBFb-RUNX1 inh
Cc1ccccc1OCCSc1nc(C)c(Cc2ccccc2)c(=O)[nH]1	.	.	.	?	3.2µM*[quencher]	.
COc1ccccc1N1CCN(C(=O)Cn2c(=O)nc(-c3ccccc3)c3ccccc32)CC1	.	.	.	2%	-2%	.
Cc1ccccc1Nc1oc(-c2ccccc2)nc1-c1cccc2ccccc12	.	.	.	6%	-2%	-4%
CCS(=O)(=O)N1CC(=O)N(c2ccc(Cl)cc2)C(C)(C(=O)NC2CCCCCC2)C1 (stereo not given)	.	.	.	-5%	18µM*[quencher]	.
O=C(NCC(c1cccnc1)N1CCc2ccccc2C1)C(=O)Nc1ccc(F)cc1F (stereo not given)	.	.	.	?	2.8µM*[quencher]	.
CC(=O)N1N=C(c2ccc(C)cc2)CC1c1cn(-c2ccccc2)nc1-c1cccs1 (stereo not given)	.	.	.	-7%	100µM*[quencher]	.
O=S(=O)(/N=C/c1c(O)ccc2ccccc12)c1cccs1	19	-15%	-1%	28µM*	?	-6%
CCOC(=O)c1ccc(NC(=O)CSc2nc(C)c(Cc3ccccc3)c(=O)[nH]2)cc1	.	.	.	-3%	?	.
C[N+](C)(C)CC(=O)N1CCN(c2ccc3ccccc3n2)CC1	3	-6%	2%	.	.	.
CN(CC(=O)NCc1ccccc1)S(=O)(=O)c1ccc2[nH]c3c(c2c1)CCCC3	.	.	.	-4%	0%	.
CCC(C(=O)NC1CCC(C)CC1)n1nc(C)c2sc3ccccc3c2c1=O (stereo not given)	.	.	.	4%	1%	.
